Compound activity as filed in PubChem.
Compounds with a hit are over-represented: about 18% of the library has one in this group of screens.
Six1-Eya2 inh – qHTS Assay for Inhibitors of the Six1/Eya2 Interaction; activity change, % (no concentration beside the values); 0.56% of 360,000 active; AlphaScreen GST-Six1/His-Eya2 binding, biochemical; active compounds read low; AID 651725, 2012; in the data active means activity change below about -65%; inconclusive means mostly about -30% to -63%
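AlphaScreen luminescence read after one hour at 37 °C in darkness. Pin-transferred compounds met GST-Six1 and His-Eya2 protein (5X stock 250 nM/500 nM) plus glutathione donor and Ni-chelate acceptor beads (5X, 50 ug/mL).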
DT40 TDP1 CPT – qHTS for Inhibitors of human tyrosyl-DNA phosphodiesterase 1 (TDP1): qHTS in cells in presence of CPT; Potency, µM (series often up to 46.2 µM), hits mostly inhibitors; 12% of 420,000 active; chicken DT40 Tdp1-/-;hTDP1 cells + 20 nM CPT, ATP luminescence, 48 h; further: nearly all actives have a fitted effect of over 55% in size
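Chicken DT40 Tdp1-/- cells complemented with human TDP1, 400 cells/well, exposed to compounds plus 20 nM camptothecin for at least 48 h at 37 C; viability read as ATP content by CellTiter-Glo luminescence.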
CtBP-E1A inh – qHTS Assay for Inhibitors of the CtBP/E1A Interaction; CtBP / adenovirus E1A interaction (AlphaScreen); AlphaScreen GST-E1A/His-CtBP binding, 1536-well; active compounds read low; activity change, % (test concentration not listed); 0.49% of 340,000 active; AID 651724, 2012; in the data active means activity change below about -65%; inconclusive means mostly about -30% to -63%
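Protein mix (5X: 125 nM each GST-E1A, His-CtBP) was incubated with pinned compound 2 h at 37 deg C in dark, in 50 mM Tris pH 8.0 buffer with 300 mM NaCl. Glutathione donor and nickel acceptor beads followed; AlphaScreen signal read after 1 h.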
TDP1 inh – qHTS Assay for Inhibitors of Tyrosyl-DNA Phosphodiesterase (TDP1); AID 485290, 2010; Tyrosyl-DNA phosphodiesterase 1 (Homo sapiens), Q9NUW8; Potency, µM (top dose mostly 130 µM), usual class: inhibitors; 0.28% of 350,000 active; recombinant TDP1, AlphaScreen DNA substrate cleavage; further: nearly all actives have a fitted effect of over 40% in size
Target sequence (Q9NUW8 whole entry, looked up): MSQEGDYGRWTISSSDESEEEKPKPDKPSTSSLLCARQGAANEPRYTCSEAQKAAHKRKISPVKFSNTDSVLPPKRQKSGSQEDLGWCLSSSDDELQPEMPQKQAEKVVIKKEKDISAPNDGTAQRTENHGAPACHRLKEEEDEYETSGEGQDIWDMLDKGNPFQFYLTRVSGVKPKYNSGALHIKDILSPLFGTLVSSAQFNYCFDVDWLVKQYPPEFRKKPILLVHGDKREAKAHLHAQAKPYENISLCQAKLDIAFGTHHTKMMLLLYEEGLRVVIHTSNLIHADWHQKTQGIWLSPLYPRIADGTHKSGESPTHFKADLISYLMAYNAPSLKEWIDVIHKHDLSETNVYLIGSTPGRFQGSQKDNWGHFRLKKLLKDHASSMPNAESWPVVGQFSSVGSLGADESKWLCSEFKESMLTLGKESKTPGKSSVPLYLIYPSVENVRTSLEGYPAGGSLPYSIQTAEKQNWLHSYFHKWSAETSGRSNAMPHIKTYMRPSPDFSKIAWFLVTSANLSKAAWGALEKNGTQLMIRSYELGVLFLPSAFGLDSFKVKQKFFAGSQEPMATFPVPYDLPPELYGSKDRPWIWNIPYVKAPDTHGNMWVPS
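Recombinant E. coli-expressed Tdp1 (1 nM) preincubated with compound 15 min at RT, then 5'-biotin/3'-phosphotyrosine-FITC DNA substrate (15 nM) added for 5 min. AlphaScreen beads (10 ug/ml) added, 10 min RT; tyrosine-FITC cleavage read as signal loss.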
DT40 TDP1 no CPT – qHTS for Inhibitors of human tyrosyl-DNA phosphodiesterase 1 (TDP1): qHTS in cells in absence of CPT. DT40 Tdp1-/- hTDP1 cells, no CPT, ATP luminescence, 48 h. 15% of 420,000 active. Potency, µM (series often up to 46.2 µM), actives largely listed as inhibitors; further: nearly all actives have a fitted effect of over 55% in size
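Stably hTDP1-transfected Tdp1-null chicken DT40 cells were treated with library compounds minus camptothecin and grown for at least 48 hr at 37 °C, after which cellular ATP was quantified by luminescence.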
IL1B secr inh – qHTS for Inhibitors of Inflammasome Signaling: IL-1-beta AlphaLISA Primary Screen; THP-1 LPS/ATP IL-1B secretion, AlphaLISA, 16 h; active compounds read low; activity change, % at 57.5 µM; 4.7% of 360,000 active; AID 743279, 2014; in the data active means activity change below about -50%; inconclusive means mostly about -30% to -49%
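Secreted IL-1B measured by AlphaLISA bead assay after 16 h compound exposure of THP-1 cells; compounds (final up to 57.5 uM) added 1 h before LPS (250 ng/mL) and ATP (1.25 mM) stimulation; lower signal means less secretion.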
Numbers stand for hits; – = inactive; ? = inconclusive; · = no result given; ! = repeats disagree. Unless noted, the call rests on the fitted dose curve; in most records, active means well fitted curve in the direction sought with a large enough effect; inconclusive means small, poorly fitted or top-dose-only effect, or another doubt; inactive means no such curve, though single readings can be large; an effect the other way counts as inactive or inconclusive.

SMILES | Six1-Eya2 inh | DT40 TDP1 CPT | CtBP-E1A inh | TDP1 inh | DT40 TDP1 no CPT | IL1B secr inh
CCOC(=O)C1=C(CNCc2ccc(C)cc2)NC(=O)NC1c1cc(C)ccc1C (stereo not given) | – | 20µM | – | – | ? | –
Cc1cc(C(=O)Nn2c(C3CCCCC3)nc3ccccc3c2=O)ccc1[N+](=O)[O-] | – | ? | · | – | ? | –
CCC(C)(C)c1ccc(OCC(=O)Nc2ccncc2)cc1 | – | ? | – | – | – | –
Cc1ccc(C)c(CN2C(=O)CSc3ccc(C(=O)N4CCCC4)cc32)c1 | – | ? | – | – | ? | –
CCOC(=O)c1nc(Nc2ccccc2CC)c2ccccc2n1 | – | ? | – | · | 18µM | –
CC1=C(c2ccc(F)cc2)S(=O)(=O)NC1=NCc1ccccc1F | · | ? | · | – | ? | ·
CCc1c(C)nc2cc(-c3cc(OC)cc(OC)c3)nn2c1N1CCCC1 | – | 29µM | – | – | 23µM | ?
Cc1ccc(NC(=O)CSc2nc3ccc(NC(=O)c4cccc(Cl)c4)cc3s2)c(C)c1 | · | ? | · | – | ? | ·
NC(=O)CSc1nc(C23CC4CC(CC(C4)C2)C3)nc2ccccc12 | – | ? | · | – | 26µM | ?
CNC(=S)NNC(=O)c1cc(C(C)(C)C)nn1Cc1ccc(F)cc1 | – | ? | – | – | 16.4µM | –
CC(C)(C)n1cnc2cc(NS(=O)(=O)c3ccccc3)ccc21 | – | – | – | – | ? | –
O=C(CSc1ccc(-c2cccs2)nn1)N1CCCCCC1 | – | ? | – | – | 23µM | –
Oc1ccc(CN2CCN(Cc3ccccc3)CC2)c2cccnc12 | -92.9 | 20.6µM | -97.5 | – | ? | –
O=C(Nc1ccc(Oc2ccccc2)nc1)[C@H]1O[C@@H](n2ccc(=O)[nH]c2=O)[C@H](O)[C@@H]1O | – | – | – | · | – | –
Cc1sc2nc(CN(Cc3ccccc3)C(=O)NC3CCCCC3)[nH]c(=O)c2c1C | – | 21µM | – | · | 18µM | ?
CC(=O)Nc1ccc(NC(=O)CC2Nc3cccc4cccc(c34)NC2=O)cc1 (stereo not given) | – | – | – | – | ? | –
COc1ccc(C(=O)CC(=O)c2ccc(F)cc2)cc1 | – | – | · | · | ? | -52.6
COc1ccc(Nc2nc(C)nc3c2oc2ccccc23)c(OC)c1 | – | – | – | · | – | –
O=C(NC1CC(=O)N(c2ccc(F)cc2)C1)c1ccc(S(=O)(=O)N2CCOCC2)cc1 (stereo not given) | · | – | · | ? | – | ·
COc1cccc(-c2cc(NC=O)c3ncc(-c4cccc(C(=O)NCCN(C)C)c4)n3c2)c1 | – | ? | – | · | ? | –
COc1ccc(NC(=O)c2nn(C)c(=O)c3ccccc23)cc1S(=O)(=O)Nc1ccccc1Cl | – | ? | – | – | ? | –
Cc1ccc(-c2noc(CCCC(=O)NCc3ccco3)n2)cc1 | · | ? | · | – | 18.4µM | ·
Oc1ccc(/C=N/NC(=S)NC2CC3CCC2C3)cc1 (stereo not given) | – | ? | – | – | ? | -66
N#Cc1ccc(OS(=O)(=O)c2ccc(-c3ccon3)s2)cc1 | – | 12µM | – | – | ? | ?
COC(=O)[C@@]12C[C@@H](CC(=O)NCc3ccc(C)o3)C(=O)N(Cc3ccc4c(c3)OCO4)C1=CCC(C)(C)C2 | – | 21µM | – | · | 12µM | ?
SMILES | Six1-Eya2 inh | DT40 TDP1 CPT | CtBP-E1A inh | TDP1 inh | DT40 TDP1 no CPT | IL1B secr inh
O=C(Nc1ccccc1F)c1coc(=O)c(Br)c1 | ? | 0.517µM | – | 20µM | 1.64µM | –
CCN(C(=O)CN1C(=O)COc2ccc(S(=O)(=O)N3CCOCC3)cc21)c1ccc(OC)cc1 | – | – | – | – | ? | –
CCCN1CCN(C(=O)c2noc3c2COc2ccc(C)cc2-3)CC1 | – | 21µM | – | · | 16µM | –
O=C(CN1CCN(C(=O)c2ccc(-c3nc4ccccc4s3)o2)CC1)Nc1cccc(F)c1 | – | – | – | · | – | –
CCOC(=O)N/N=C/C(Cl)=C/c1ccccc1 | – | – | – | – | ? | -53
COc1ccc(C(=O)Nc2nnc(C(C)C)s2)cc1OC | · | – | · | · | – | ·
CN(C)c1ccc(C(=O)NCc2ccc3c(c2)CCN3C(=O)c2ccccc2)cc1 | · | 16.4µM | · | – | ? | ·
